An excerpt weighted towards active compounds, which were near 2.7% of everything screened.
12-LOX inh: Primary qHTS assay for inhibitors of human arachidonate 12S-lipoxygenase (ALOX12): Round 2 | Polyunsaturated fatty acid lipoxygenase ALOX12 (Homo sapiens), P18054 | purified 12hLO, xylenol orange hydroperoxide absorbance | Potency, µM (doses to about 108 µM), for inactives: at the top dose activity change, negative = inhibition, hits mostly inhibitors | hit rate 1.1% among 580,000 | AID 1671190, 2021; further: on the % scale 0 is the no-effect control and ±100 the full control effect
Target sequence (P18054 whole entry, looked up): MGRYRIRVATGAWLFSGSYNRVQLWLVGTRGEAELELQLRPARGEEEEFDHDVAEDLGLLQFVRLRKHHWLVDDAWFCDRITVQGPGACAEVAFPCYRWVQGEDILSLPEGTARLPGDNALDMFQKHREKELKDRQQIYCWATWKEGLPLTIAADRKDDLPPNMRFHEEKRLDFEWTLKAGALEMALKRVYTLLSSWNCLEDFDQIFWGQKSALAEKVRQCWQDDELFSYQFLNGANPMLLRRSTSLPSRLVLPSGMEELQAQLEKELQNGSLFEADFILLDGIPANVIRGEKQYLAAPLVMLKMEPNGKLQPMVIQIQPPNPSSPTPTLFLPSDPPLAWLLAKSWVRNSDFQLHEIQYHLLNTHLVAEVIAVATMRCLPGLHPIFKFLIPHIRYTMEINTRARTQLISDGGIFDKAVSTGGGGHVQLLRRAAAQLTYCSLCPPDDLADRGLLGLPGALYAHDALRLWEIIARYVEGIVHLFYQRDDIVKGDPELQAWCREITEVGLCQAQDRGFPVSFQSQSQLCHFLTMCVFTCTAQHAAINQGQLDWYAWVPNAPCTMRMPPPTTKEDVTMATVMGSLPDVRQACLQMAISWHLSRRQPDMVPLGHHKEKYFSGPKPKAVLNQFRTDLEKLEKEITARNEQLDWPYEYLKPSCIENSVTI
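Hydroperoxide product was detected by ferrous iron/xylenol orange as the 573 to 405 nm absorbance ratio. Arachidonic acid at 40 uM (final) was turned over for 30 min at room temperature by 150 nM human 12hLO, pH 7.0 Hepes buffer, after 15 min compound preincubation.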
ATXN2 expr inh: Primary qHTS for Inhibitors of ATXN expression; Potency, µM (doses to about 57 µM), without a hit: at the highest dose activity change, negative = inhibition, usual class: inhibitors; hit rate 0.72% among 360,000; HEK-293 ATXN2-luciferase reporter, luminescence, 24 h; further: on the % scale 0 is the no-effect control and ±100 the full control effect; nearly all actives have a fitted effect of over 55% in size
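ATXN2-luciferase reporter cells (luciferase flanked by upstream and downstream ATXN2 gene portions) were treated 24 h at 37 °C with compounds at up to 57 uM. SteadyGlo luminescence gave expression; GF-AFC fluorescence gave viability.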
TGFb inhibitor: qHTS for Inhibitors of TGF-b. AID 588855, 2011. HepG2 CAGA-GFP TGF-b/SMAD3 reporter, GFP fluorescence, 18 h; TGF-beta stimulated, 500 pg/mL final. Potency, µM (titrated, usually from 46.1 µM), for the others: at the highest dose activity, negative = inhibition, most hits filed as inhibitors. hit rate 1.2% among 410,000; further: on the % scale 0 is the no-effect control and ±100 the full control effect; nearly all actives have a fitted effect of over 65% in size
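HEPG2 CAGA-GFP reporter cells (1000/well, DMEM with 1% FBS) received compounds, then recombinant TGF-beta at 500 pg/mL final for 18 hours at 37 degrees C. Per-cell GFP summed per well was normalised to unstimulated and stimulated DMSO controls before curve fitting.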
ATXN viability: Viability Counterscreen for Primary qHTS for Inhibitors of ATXN expression; S2 cells (HEK-293 line with an ATXN2-luciferase reporter) viability, CellTiter-Fluor protease fluorescence, 24 h; hit rate 0.49% among 400,000; Potency, µM (series often up to 56.7 µM), usual class: cytotoxic; AID 651635, 2014; further: nearly all actives have a fitted effect of over 40% in size
HepG2 viability: qHTS for Inhibitors of TGF-b: Cytotox Counterscreen; HepG2 CAGA-GFP viability, ATP luminescence, 18 h; Potency, µM (titrated, usually from 46.1 µM), for the others: top-dose activity change, negative = cytotoxicity, hits mostly cytotoxic; hit rate 0.76% among 410,000
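CellTiter-Glo luminescence gave cytotoxicity after 18 hours at 37 degrees C. The cells were HepG2 CAGA-GFP in 1% FBS DMEM, stimulated with 500 pg/mL TGF-beta after compound addition. %Activity was normalised to no-cell wells (complete cell-killing) and DMSO (no toxicity), and curves were fitted and classified.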
Numbers without * were called inactive; i = inactive; ? = inconclusive; nt = no result shown; [ ] = remark or other dose. The call rests on the fitted dose curve; in most records, active means well fitted curve in the direction sought with a large enough effect; inconclusive means small, poorly fitted or top-dose-only effect, or another doubt; inactive means no such curve, though single readings can be large; an effect the other way counts as inactive or inconclusive. Potency means the concentration at half of the fitted maximal effect.

SMILES	12-LOX inh	ATXN2 expr inh	TGFb inhibitor	ATXN viability	HepG2 viability
CCOc1cc(CN(CC(=O)NC2CCCCC2)C2CC2)ccc1OC(F)F	3%	nt	nt	nt	nt
NC(=O)CN1CCC(c2nc3ccccc3o2)CC1	8%	nt	nt	nt	nt
N#Cc1cc2c([nH]c1=S)CCCCCC2	16µM*	0%	-19%	i	-8%
Fc1ccc(-c2nc(COc3ccccc3F)co2)cc1	-6%	nt	nt	nt	nt
CCOC(=O)C1(Cc2cccc(OC)c2)CCCN(C(=O)CSc2ccncc2)C1 (centres undefined)	17%	nt	nt	nt	nt
O=C(O)CSc1cc(NS(=O)(=O)c2cccc([N+](=O)[O-])c2)c2ccccc2c1O	?	?	10µM*	i	-95%
COc1cccc(NCc2cc(=O)n3[nH]c(-c4ccc(C)cc4)nc3n2)c1	40µM*	nt	nt	nt	nt
Cc1ccc(NC(=O)CC(C)n2ccc(C)n2)c(Cl)c1 (centres undefined)	8%	nt	nt	nt	nt
Cc1[nH]c2ccccc2c1/C=C/c1ccnc2ccccc12	nt	nt	13µM*	nt	-110%
COCCNC(=O)N1CCN(c2oc(-c3ccco3)nc2C#N)CC1	-17%	nt	nt	nt	nt
Cn1c(=O)c2c(ncn2CC(=O)N(C2CC2)C2CCS(=O)(=O)C2)n(C)c1=O (centres undefined)	-1%	nt	nt	nt	nt
c1ccc(CCNc2ccnc3cc4ccccc4cc23)cc1	?	?	?	nt	11µM*
CC(C(=O)NC1C=CS(=O)(=O)C1)N1C(=O)/C(=C/c2ccc(Cl)cc2)SC1=S (centres undefined)	40µM*	nt	5%	?	-16%
COC(=O)C1=C(C)N(Cc2ccccc2)C(=S)N[C@H]1c1ccc(Br)cc1	45µM*	?	13µM*	?	-1%
COc1ccc(C(=O)NCc2n[nH]c(=O)c3ccccc23)cc1OC	23%	nt	nt	nt	nt
COc1ccc(CCC(C)NCc2cc(OC)cc(OC)c2)cc1 (centres undefined)	?	-19%	-9%	i	-35%
CONC(=O)CCN1C(=O)CSc2ccccc21	1%	nt	nt	nt	nt
CCC(=O)N1CCc2cc(Br)cc(S(=O)(=O)NCCc3cccc(C)c3)c21	-17%	nt	11µM*	nt	-17%
Cc1ccc(NC(=O)CN(C)C(=O)c2cccc(-n3cccc3)c2)cc1	35µM*	0%	-5%	i	-16%
CC(Cc1cccs1)NC(=O)Nc1ccc(F)cc1 (centres undefined)	-8%	35%	0%	i	-20%
C=CCn1c(SCC(=O)Nc2ccc(Br)cc2)nc(O)cc1=O	3.2µM*	nt	4%	i	2%
COc1ccc(/C=C(/C#N)c2nc3ccccc3[nH]2)cc1OC(F)F	-2%	nt	nt	nt	nt
c1coc(-c2cc3nc(NCc4ccc5c(c4)OCO5)ccn3n2)c1	32µM*	16%	3%	i	-13%
Cc1ccccc1-n1cnnc1SCCC(=O)Nc1ccc(S(=O)(=O)N(C)C)cc1	8%	nt	nt	nt	nt
O=C(O)c1cccc(-n2c(/C=C/c3ccccc3)nc3ccccc3c2=O)c1	?	1%	-19%	?	0%
SMILES	12-LOX inh	ATXN2 expr inh	TGFb inhibitor	ATXN viability	HepG2 viability
CC(Sc1n[nH]c(=O)n1C1CC1)C(=O)c1ccc(F)cc1 (centres undefined)	-21%	nt	nt	nt	nt
COc1ccc(OC)c(Nc2nc(NCCCN(C)C)nc(N)c2[N+](=O)[O-])c1	13%	?	?	i	16µM*
Cn1cccc1CN1CCCCCCNC(=O)[C@@H]2CCC[C@@H]21	81%	nt	nt	nt	nt
Cc1nn2c(NCCN(C)C)c3c(nc2c1-c1ccccc1)CCCC3	0%	-3%	11µM*	nt	-68%
CC(C)N(C(=O)[C@H]1C[C@H](CC(=O)NCCCN(C)C)C(=O)N2CCc3c([nH]c4ccc(Cl)cc34)[C@]12C)C(C)C	5%	-18%	?	?	-73%
O=C1Cc2cc(-c3csc(NC4CC4)n3)ccc2N1	40µM*	nt	nt	nt	nt

Screening results (PubChem BioAssay)
